Measured values taken from PubChem BioAssay AID602393 (Broad Institute, 2012).
Out of some 350,000 compounds screened, about 7,000 (2%) were called active. Rule as the data show it: active = activation above about 40%; inconclusive = no clear call, values can overlap the other calls; inactive = below that. The list comes from a sample in which actives are over-represented; it also holds similar structures and randomly drawn compounds.

Assay: Bmi1 luciferase reporter increase in mESCs, primary screen, esBAF inhibitor project, mouse ES cells, Bmi1 luciferase knock-in, single point (AID 602393);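 also: 0% = median of the plate's neutral control wells and 100% = double that signal; a rise in the Bmi1 reporter signal indicates esBAF inhibition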
Conditions: 24 h, at 12.5 µM, hits give high values, 100% = twice the neutral-well signal

Reporter increase, active:
Cc1nn(-c2ccccc2)c(Cl)c1/C=N/NC(=O)c1nn(C)cc1[N+](=O)[O-] 52.5%, O=C(NCc1ccco1)c1sc2cccc(F)c2c1Cl 44%, Cc1ccc2nc(/C(C#N)=C\c3ccc(OC(=O)c4cccs4)cc3)[nH]c2c1 113%, CCS(=O)(=O)n1nc(-c2ccccc2)nc1SCc1ccccc1 45.9%, O=C(CSc1nc2ccccc2[nH]1)c1cccs1 79.4%, COc1ccc(N=C(C)c2sc3ccccc3c2O)cc1 50.4%, O=C1/C(=C/c2cccs2)CCc2ccccc21 56.4%, CCCn1c(C)cc(/C=C(\C#N)C(=O)OCC(=O)Nc2cc(OC)c(OC)c(OC)c2)c1C 61.6%, CCOC(=O)C1(Cc2cccc(OC)c2)CCCN(C(=O)CCSC)C1 (centres undefined) 51.6%, CCOC(=O)c1cc2n(c1C)-c1ccccc1C2=O 47.8%, CC1CCN(C(=O)COC(=O)c2cc(=O)[nH]c3ccccc23)CC1 60.1%, CC(=O)c1cc(C#N)c(SCC(=O)Nc2nccs2)nc1C 64.7%, COc1cccc(NC(=O)Nc2ccc(F)cc2)c1 47.9%

Reporter increase, inactive:
C[C@H](CO)N1C[C@H](C)[C@@H](CN(C)C(=O)c2ccncc2)Oc2cc(C3=CCCCC3)ccc2S1(=O)=O 2.87%, C[C@H](CO)N1C[C@H](C)[C@@H](CN(C)Cc2ccc(C(=O)O)cc2)Oc2ccc(NS(=O)(=O)c3cn(C)cn3)cc2CC1=O -1.15%, COCC(=O)Nc1ccc2c(c1)[C@H]1C[C@H](CC(=O)NCc3ccccn3)O[C@H](CO)[C@H]1O2 0.452%, COc1ccc(NC(=O)Nc2ccc3c(c2)CC(=O)N([C@@H](C)CO)C[C@@H](C)[C@H](CN(C)C(=O)NC2CCCCC2)O3)cc1 3.44%, CN1CCN(C(=O)C[C@@H]2C[C@H]3c4cc(NC(=O)NC5CCCC5)ccc4O[C@H]3[C@H](CO)O2)CC1 0.154%, COc1ccc(S(=O)(=O)Nc2ccc3c(c2)CC(=O)N([C@@H](C)CO)C[C@@H](C)[C@H](CN(C)S(=O)(=O)c2ccccc2)O3)cc1 4.43%, COc1ccc(-n2nc(C(=O)NCC(=O)N3CCC(C(N)=O)CC3)c3ccccc3c2=O)cc1OC -4.41%, CC(C)NC(=O)Nc1ccc2c(c1)C(=O)N([C@@H](C)CO)C[C@H](C)[C@@H](CN(C)S(C)(=O)=O)O2 -2.99%, CC(OC(=O)CN1C(=O)c2ccccc2C1=O)C(=O)c1ccccc1 (centres undefined) -0.946%, COc1ccc2nc(N3C(=O)C(O)=C(C(=O)c4ccco4)C3c3ccco3)sc2c1 (centres undefined) -10.8%, CCC(=O)N1c2ccc(S(=O)(=O)CCC(=O)N3CCN(c4ccccc4)CC3)cc2CC1C (centres undefined) 29.9%, CC(C)C(C)NC(=O)COc1ncnc2ccccc12 (centres undefined) -6.72%, O=C(NCC[C@H]1CC[C@H](NS(=O)(=O)c2ccccc2)[C@H](CO)O1)c1cc(Cl)cc(Cl)c1 1.99%, CC(=O)Nc1cccc(OCC(=O)/C=C2\N(C)c3ccccc3C2(C)C)c1 -12.2%, C=CCn1c(SCc2ccccc2)nc2c1c(=O)[nH]c(=O)n2C 8.86%, Cc1ccc(-c2ccc3c(c2)O[C@H](CN(C)C(=O)Nc2ccccc2)[C@@H](C)CN([C@@H](C)CO)S3(=O)=O)cc1 -1.56%, Cc1cccc(CN(C)C[C@@H]2OCc3cn(nn3)CCCC(=O)N([C@@H](C)CO)C[C@H]2C)c1 -0.643%, CCCNC(=O)N(C)C[C@H]1Oc2cc(-c3ccncc3)ccc2S(=O)(=O)N([C@H](C)CO)C[C@@H]1C 6.74%, CN(C)CC(=O)Nc1ccc2c(c1)[C@@H]1C[C@H](CC(=O)NCc3ccc(-c4ccccc4)cc3)O[C@@H](CO)[C@@H]1O2 16%, O=C([C@@H]1[C@@H](CO)[C@@H]2Cn3c(ccc(C4=CCCC4)c3=O)[C@H]1N2C(=O)c1ccncc1)N1CCCCC1 -2.02%, Cc1noc(C)c1S(=O)(=O)Nc1ccc2c(c1)C(=O)N([C@@H](C)CO)C[C@@H](C)[C@@H](CN(C)Cc1ccccc1)OCCCC[C@H](C)O2 -1.71%, COCCNC(=O)C[C@H]1CC[C@@H]2[C@@H](COc3ccc(NC(=O)C4CCOCC4)cc3C(=O)N2C)O1 0.774%, COCC#Cc1cnc2c(c1)C(=O)N([C@H](C)CO)C[C@@H](C)[C@@H](CN(C)C(=O)Nc1cccc(F)c1)O2 -0.578%, CCCNC(=O)N1[C@H](CNC(C)=O)[C@@H](c2ccc(C3=CCCC3)cc2)[C@@H]1CO 2.55%, Cc1ccccc1-c1ccc([C@@H]2[C@H](CO)N3CCCCN(S(=O)(=O)c4ccc(F)cc4)C[C@@H]23)cc1 -4.12%, O=C(Nc1ccc(F)cc1)N[C@H]1C=C[C@@H](CC(=O)N2CCOCC2)O[C@H]1CO -15.4%, CS(=O)(=O)N1CCc2cc(C(=O)Nc3ccccc3Br)ccc21 34.7%, CCOC(=O)CC1(NC(=O)c2cc(COc3cncc(Cl)c3)on2)CCCCC1 2.06%, CO[C@H]1CC[C@@H]2CCOc3c(C#N)cccc3C(=O)N(C)C[C@@H](OC)[C@H](C)C(=O)N(C)C[C@H]1O2 3.07%, O=C(Nc1cccc(F)c1)NC1CCCc2ccccc21 (centres undefined) -6.65%, Cc1ccc(S(=O)(=O)NCC[C@@H]2CC[C@@H](NC(=O)CCN3CCCCC3)[C@@H](CO)O2)cc1 -6.37%, CO[C@H]1CN(C)C(=O)c2cc(NS(C)(=O)=O)ccc2OC[C@@H](C)N(C(=O)NC(C)C)C[C@@H]1C -1.56%, COc1ccc2c(Cl)c(C(=O)NCc3ccco3)sc2c1 35.4%, Cc1ccc(S(=O)(=O)N2C[C@H](O)COC[C@@H]3O[C@H](CC(=O)N[C@H]4CCN(Cc5ccccc5)C4)CC[C@H]32)cc1 -2.58%, O=[N+]([O-])c1ccc(N2CCOCC2)cc1 6.61%, CCOc1ccc(-n2c(SCC(=O)OC)nc3sc4c(c3c2=O)CCN(C)C4)cc1 4.82%, CN(C)CC(=O)N[C@@H]1CC[C@H](CC(=O)NCc2ccc(Cl)cc2)O[C@H]1CO 2.07%, Cc1ccc(S(=O)(=O)N2C[C@H](O)COC[C@@H]3O[C@@H](CC(=O)NCC4CCCCC4)CC[C@H]32)cc1 -0.379%, C/C(=N\Nc1nc2ccccc2[nH]1)c1cccs1 67.6%, COc1ccc(NC(=O)N(C)C[C@@H]2OCCCC[C@H](C)Oc3ccc(NS(=O)(=O)c4cn(C)cn4)cc3C(=O)N([C@@H](C)CO)C[C@@H]2C)cc1 1.74%, C[C@H](O)C#Cc1cnc2c(c1)C(=O)N([C@@H](C)CO)C[C@H](C)[C@H](CN(C)C(=O)c1ccccc1)O2 -2.39%, O=C(C[C@@H]1CC[C@H]2NC[C@H](O)COC[C@@H]2O1)NCCN1CCCCC1 6.52%, COc1cccc(C(=O)Nc2cccnc2)c1OC 0.381%, COCC(=O)Nc1ccc2c(c1)C(=O)N(C)C[C@H](OC)[C@@H](C)CN(C(=O)c1cnccn1)[C@H](C)CO2 -3.88%, C[C@@H]1CN([C@H](C)CO)C(=O)c2cc(-c3ccncc3)cnc2O[C@H]1CN(C)C 2.47%, CCCNC(=O)C[C@H]1CC[C@H]2[C@H](COc3ccc(NC(=O)CC)cc3C(=O)N2C)O1 2.93%, CCC(=O)Nc1ccc(C(=O)Nc2cc(C)on2)cc1 15.4%, COc1ccc(CNC(=O)C[C@H]2CC[C@@H]3[C@H](COc4ccc(NC(=O)C5CC5)cc4C(=O)N3C)O2)cc1 -1.53%, Cc1ccc(S(=O)(=O)N[C@@H]2CC[C@H](CCNC(=O)C3CCOCC3)O[C@@H]2CO)cc1 3.97%, COc1ccc(Cc2nc3ccc(C(=O)NCC4CCOCC4)cc3o2)cc1OC 21%, C[C@@H]1CN([C@H](C)CO)C(=O)c2cc(NC(=O)Cn3cnnn3)ccc2O[C@@H]1CN(C)CC1CC1 -4.62%, CN(c1ccccc1)S(=O)(=O)c1cccc(NC(=O)Cc2ccc(Cl)cc2)c1 -11.6%, COCC(=O)Nc1ccc2c(c1)C(=O)N(C)C[C@H](OC)[C@@H](C)CN(C(=O)Cc1cccnc1)[C@@H](C)CO2 -0.572%, CCCC(=O)Nc1ccc2c(c1)C(=O)N(C)C[C@@H](OC)[C@@H](C)CN(C(=O)CC)[C@H](C)CO2 -1.94%, O=C(C[C@H]1CC[C@@H](NC(=O)c2ccncc2)[C@@H](CO)O1)Nc1ccccc1 -0.301%, CCOC(=O)c1cn(CC(=O)Nc2ccc(C(C)C)cc2)nn1 -4.55%, CCOC(=O)c1c(-c2ccc(-c3ccccc3)cc2)csc1NC(=O)CCC(=O)O -6.99%, O=C(CCCOc1ccccc1)NNC(=O)c1ccc(Cl)cc1 -5.87%, O=C(Nc1n[nH]c(C(F)(F)F)n1)c1cccs1 -2.17%, O=C1N=C(N2CCc3ccccc3C2)S/C1=C\c1ccc(O)cc1 -1.11%, CO[C@H]1CN(C)C(=O)c2ccc(NS(=O)(=O)c3cn(C)cn3)cc2OC[C@@H](C)N(CC2CC2)C[C@H]1C -8.79%
